# Measurements as given in PubChem BioAssay (NCI).
# About 83,000 compounds went through this panel and 20% of them were active in at least one assay; those are over-represented in the sample as a whole.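 Treatment: one concentration, 48 hours, 96-well format. Scoring: percent growth, with anything below 10 considered active.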 Values without a mark were called inactive. The source made the active and inactive calls.
# Key:
# Test in all cases: NCI-60 one-dose screen, 48 h (100 = growth as untreated, 0 = no growth, -100 = all killed)
# Conditions in all cases: 10 µM unless noted
# [1] = system: SR leukemia
# [2] = system: RPMI-8226 leukemia
# [3] = system: OVCAR-8 ovarian
# [4] = system: OVCAR-5 ovarian
# [5] = system: OVCAR-4 ovarian
# [6] = system: SK-OV-3 ovarian
# [7] = system: IGROV1 ovarian
# [8] = system: OVCAR-3 ovarian
# [9] = system: HS 578T breast
# [10] = system: NCI/ADR-RES ovarian
# [11] = system: T-47D breast
# [12] = system: BT-549 breast
# [13] = system: MDA-MB-435 melanoma
# [14] = system: SW-620 colon
# [15] = system: MCF7 breast
# [16] = system: HCT-116 colon
# [17] = system: HCC-2998 colon
# [18] = system: KM12 colon
SMILES,growth [1],growth [2],growth [3],growth [4],growth [5],growth [6],growth [7],growth [8],growth [9],growth [10],growth [11],growth [12],growth [13],growth [14],growth [15],growth [16],growth [17],growth [18]
C#Cc1ccc(NC(=O)Cc2ccc(/C=C/C(=O)c3nccn3C)cc2)cc1,20.8%,19.2%,26.2%,105%,69.9%,109%,52.8%,12%,35.7%,34.5%,69.2%,71.2%,83.6%,15.8%,21.5%,21.6%,82.3%,25.6%
c1ccc(-c2nc(N3CCNCC3)c3oc(-c4ccccc4)nc3n2)cc1,-1.84% (active),-32.6% (active),-25.1% (active),-82% (active),-88.2% (active),-46% (active),-88.8% (active),-53.4% (active),-60.7% (active),-48.8% (active),-41.9% (active),106%,-93.9% (active),-77.7% (active),-62.3% (active),-31.7% (active),-87.5% (active),-75.4% (active)
CCOC(=O)c1c(Nc2nc3ccccc3s2)sc2c1CCC(=O)C2,0.365% (active),12.7%,27.2%,86.7%,8.06% (active),99.5%,44.7%,49.7%,41.1%,87.3%,37%,13.5%,82.6%,19.4%,39.3%,11.4%,104%,47.7%
CNC(=O)c1cc(Oc2ccc3nc(NC(=O)Nc4ccc(F)cc4F)sc3c2)ccn1,80.4%,72.9%,45.1%,95.2%,34.2%,76.3%,84.2%,74.7%,44.5%,45.5%,56.5%,100%,62.5%,99.9%,66.8%,20.7%,88.1%,72.6%
CC(C)=CC(=O)C1C(=O)c2ccccc2C1=O,91.3%,103%,97.8%,97.3%,102%,90.4%,70.5%,95.7%,102%,108%,97.3%,108%,98.9%,102%,93.4%,103%,111%,103%
CC/C(=C(/c1ccc(Cl)cc1)c1ccc(OCCCN(C)C)cc1)c1ccc(OC)cc1,-40.6% (active),-41.3% (active),74.3%,73.5%,86.6%,102%,63.4%,68.8%,84.8%,82.9%,51.1%,86.1%,64.7%,4.55% (active),9.13% (active),46.6%,16.8%,31.7%
CCCCCCCCNc1ncnc2c1ncn2Cc1nnc2c3ccccc3c(Cl)nn12,16.7%,35.4%,30%,102%,42.9%,4.2% (active),31.4%,58%,54.3%,35.3%,26.5%,28%,46%,56.8%,41.4%,31.2%,76.3%,65.3%
C=C(C)[C@@H]1CCC[C@]2(C(=O)OC)CC[C@]3(C)[C@@H](CC[C@@H]4[C@@]5(C)CCCNC(C)(C)[C@@H]5CC[C@]43C)[C@@H]12,54.5%,75.7%,89.6%,86.4%,88.1%,95.8%,65.3%,74.4%,87.4%,98.8%,75.9%,93.9%,92.9%,86.7%,86.5%,93.3%,96.3%,85.8%
CO[C@H]1/C=C/O[C@@]2(C)Oc3c(C)c(O)c4c(O)c(c5c(nc6cc(C)ccn65)c4c3C2=O)NC(=O)/C(C)=C\C=C\[C@H](C)[C@H](O)[C@@H](C)C(O)[C@@H](C)[C@H](OC(C)=O)[C@@H]1C (stereo partly specified),99.3%,104%,98.3%,113%,100%,31.9%,97%,104%,72%,104%,-5.36% (active),97.4%,104%,114%,103%,94.9%,106%,108%
C=C1CC[C@@H]2[C@](C)(COC(C)=O)[C@H](OC(C)=O)CC[C@@]2(C)[C@@H]1CC(Nc1ccc(S(=O)(=O)Nc2nccc(C)n2)cc1)C1=CCOC1=O (stereo partly specified),0.793% (active),-5.56% (active),10.5%,26.9%,32.3%,101%,25.8%,-45% (active),68.6%,20.9%,69.1%,-2.66% (active),0.231% (active),-49.6% (active),0.135% (active),-32.2% (active),68.2%,13.2%
CC(C)C(=O)Nc1ncc(C(=O)NCCN(Cc2ccccc2)C(=O)c2ccc(S(=O)(=O)Nc3ccccc3)cc2)s1,100%,97.6%,102%,97.7%,112%,110%,105%,106%,87.1%,101%,91.7%,89.2%,98.1%,107%,85.8%,90.9%,106%,105%
O=c1ccc2c(ccc3ncccc32)o1,103%,112%,105%,104%,111%,104%,109%,108%,108%,106%,94.6%,116%,116%,115%,95.7%,113%,107%,107%
C#CCOC(=O)C(N)CSSCC(N)C(=O)O (stereo unspecified),96.1%,103%,111%,84.4%,95.9%,109%,99.5%,112%,107%,101%,100%,104%,89.1%,85%,99.5%,91.8%,101%,108%
COc1cccc(-c2cc(-c3ccc(Nc4nc(Nc5ccc(Cl)cc5)nc(Nc5ccc(Cl)cc5)n4)cc3)nc(N)c2C#N)c1,-6.27% (active),-55.8% (active),48.9%,82.2%,23.6%,122%,10.1%,-52.7% (active),14.1%,73.3%,-30.3% (active),-30.1% (active),-5.12% (active),-39.7% (active),28.5%,6.35% (active),-29.9% (active),46.7%
NS(=O)(=O)Oc1cccc(-c2nc3sccn3c2-c2ccccc2)c1,19.8%,44.1%,66.8%,95.2%,74.9%,76.7%,54.4%,39.1%,47%,48.1%,36.2%,54%,3.29% (active),35.5%,26.1%,23.5%,87.4%,48.4%
O=C1C(Nc2ccc(Br)cc2)=C(I)C(=O)c2ncccc21,4.58% (active),6.59% (active),2.71% (active),73.5%,-95.6% (active),83.9%,-56.7% (active),-85.3% (active),40.7%,1.39% (active),-41.3% (active),63.9%,-79% (active),-24.6% (active),-35.4% (active),-36.2% (active),87.3%,49.9%
COc1ccc(Nc2nc(Nc3cc(C)[nH]n3)c3cc(OC)c(OC)cc3n2)cc1,0.87% [20 µM] (active),-50.4% [20 µM] (active),-31.2% [20 µM] (active),-98% [20 µM] (active),-83.9% [20 µM] (active),-96.2% [20 µM] (active),-88.8% [20 µM] (active),-63.1% [20 µM] (active),-63.1% [20 µM] (active),-63.7% [20 µM] (active),-52.1% [20 µM] (active),-87.5% [20 µM] (active),-97.5% [20 µM] (active),-74.4% [20 µM] (active),-71.4% [20 µM] (active),-54.4% [20 µM] (active),-73.3% [20 µM] (active),-74% [20 µM] (active)
